Shown are actives, neighbours in structure and some others; about 6% of the full set was active somewhere.
DRD3 antagonist: D3 dopamine receptor (human) antagonism. P35462. D3R cells, DiscoveRx beta-arrestin luminescence, antagonist mode; active compounds read low. max response, negative = inhibition, %. 360,000 tested, 2.5% active; in the data active = max response below about -50%; inconclusive = no clear call, values can overlap the other calls
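Cells plated overnight at 1500 cells/well, then exposed to library compounds with dopamine controls for 90 minutes at 37 degrees C. DiscoveRx reagent added for 30–60 minutes at room temperature; luminescence read, quantitative HTS format.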
D1 agonist: human D1 receptor agonism; P21728; 360,000 tested, 1% active; HEK293 T-REx D1 cells, calcium flux, agonist mode; AID 504660; activation, % at 2 µM; in the data active = activation above about 30%
Target sequence (P21728 whole entry, looked up): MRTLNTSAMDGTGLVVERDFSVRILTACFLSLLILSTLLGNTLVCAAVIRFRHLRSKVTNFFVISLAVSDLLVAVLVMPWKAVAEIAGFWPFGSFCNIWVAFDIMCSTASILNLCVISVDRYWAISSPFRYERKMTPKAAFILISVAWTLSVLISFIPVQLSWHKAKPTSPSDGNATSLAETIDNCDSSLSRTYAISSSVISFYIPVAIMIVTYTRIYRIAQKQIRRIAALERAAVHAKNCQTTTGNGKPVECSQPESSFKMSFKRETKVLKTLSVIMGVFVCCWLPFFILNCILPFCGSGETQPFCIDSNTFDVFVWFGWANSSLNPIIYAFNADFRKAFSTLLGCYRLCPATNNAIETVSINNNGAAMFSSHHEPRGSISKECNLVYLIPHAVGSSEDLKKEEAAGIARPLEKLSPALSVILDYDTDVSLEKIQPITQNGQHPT
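Agonism was scored from calcium flux recorded over 180 s (1 read/s) after pintool compound addition, following a 10-cycle baseline. Cells were inducible force-coupled HEK293 TREx D1, plated overnight at 30 C and loaded with no-wash calcium dye.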
D1 antagonist: antagonists of human D1 dopamine receptor; 360,000 tested, 3.2% active; AID 504652; activity change, negative = inhibition, % at 10 µM; HEK293 TREx D1 cells, calcium flux, dopamine EC80; active compounds read low; in the data active = activity change below about -30%
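Kinetic fluorescence of a calcium dye serves as the read-out. D1-expressing Hek293 Trex cells, induced overnight at 30 C, are exposed to compound for 180 s before an EC80 dopamine addition, then read 180 s further.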
D1 PAM: human D1 dopamine receptor positive modulation; 360,000 tested, 0.036% active; potentiation, % at 10 µM; AID 504651; HEK293 TREx D1 cells, calcium flux, dopamine EC20 potentiation; in the data active = potentiation above about 30%
D3 ag: activates the human D3 dopamine receptor; P35462; D3R DiscoveRx beta-arrestin cells, luminescence, 90 min; max activation, %; 410,000 tested, 0.58% active; AID 652048; in the data active = max activation above about 30%
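Cells at 1500/well, incubated overnight, then treated with pinned compounds (dopamine as control) for 90 min at 37 degrees C. DiscoveRx reagent added for 30 - 60 minutes at room temperature; luminescence read.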
Hits are given with their value; 0 = inactive; ? = inconclusive; - = no result given; ! = not confirmed by another sample.

SMILES | DRD3 antagonist | D1 agonist | D1 antagonist | D1 PAM | D3 ag
COc1ccccc1C(=O)n1nc(-c2cccnc2)nc1NCc1ccccc1 | 0 | 0 | 0 | 0 | 0
CCOC(=O)N1CCC(Nc2c(OCC)c(=O)c2=O)CC1 | 0 | 0 | -34 | 0 | 0
CC1=C(c2ccc(C)c(C)c2)S(=O)(=O)N=C1N1CCC(C(=O)N2CCC(C)CC2)CC1 | - | 0 | 0 | 0 | 0
COc1ccc(CCNC(=O)C(C)n2nc(C)c3sc4ccccc4c3c2=O)c(OC)c1 (centres undefined) | - | 0 | 0 | 0 | 0
Cc1cc(C)n(CC(=O)Nc2ccc(F)c(F)c2)c(=O)c1C#N | - | 0 | 0 | 0 | 0
O=C(Nc1ccc(Cl)cc1)NC1CCCCC1Cc1ccco1 (centres undefined) | 0 | 0 | -34.4 | 0 | 0
Cc1ccc(SC(=O)c2c(C)noc2-c2cc(C)on2)cc1 | -92 | 0 | 0 | 0 | 0
CCc1ccc2oc(-c3ccc(C)c(NC(=O)c4ccc(C#N)cc4F)c3)nc2c1 | - | 0 | 0 | 0 | 0
Cn1c(C(=O)N2CCCc3ccccc32)cc2sccc21 | 0 | 44.5 | 0 | 0 | 0
Nc1c(C(=O)c2ccccc2)sc2c1c(=O)[nH]c(=O)n2-c1ccccc1 | -53 | 0 | 0 | 0 | 0
O=C(c1cccs1)N1CCN(Cc2ccccc2)CC1 | 0 | 0 | 0 | 0 | 0
C=C1C(O)[C@@H]2O[C@]3(CC[C@H](/C=C/C(C)[C@@H]4CC(C)=CC5(O[C@H](C[C@@](C)(O)CO)CCC5O)O4)O3)CC[C@H]2O[C@@H]1C(O)CC(C)[C@H]1OC2(CCCCO2)CCC1C (some centres undefined) | -78.5 | - | - | - | 0
COc1ccc(Nc2nc(C)cc(-c3cc(-c4ccccc4)on3)n2)cc1 | 0 | - | - | - | 52
Cc1ccc(C(=O)O/N=C/c2c(Cl)n(C)c3ccccc23)cc1 | 0 | 0 | 0 | 0 | 0
COc1ccc(NC(=O)CSCC(=O)N2CCN(C(=O)c3ccco3)CC2)cc1 | 0 | 0 | -63.5 | - | 0
Cc1cccc(C(c2sc3nc(-c4ccco4)nn3c2O)N2CCN(Cc3ccccc3)CC2)c1 (centres undefined) | - | 0 | - | 0 | 0
CC1CCCCC1NC(=O)/C(C#N)=C/c1ccc(F)c(F)c1 (centres undefined) | 0 | 0 | -45 | 0 | 0
COc1ccc(CCNC(=O)Cc2c(C)c3ccc(O)c(C)c3oc2=O)cc1OC | - | 0 | 0 | 0 | 38
Cc1ccc2cc3cc(C(=O)N4CCN(c5ccc(Cl)cc5)CC4)oc3nc2c1 | - | 0 | 0 | 0 | 0
COc1ccc(C(=O)Nc2cc(C(=O)c3ccccc3)c(C)oc2=O)cc1 | -61.9 | 0 | 0 | 0 | 0
Nc1nc(SCc2ccccc2Cl)nc2nc3c(cc12)CCCC3 | 0 | 0 | 0 | 0 | 0
Cc1nn(-c2ccc(F)cc2)c2nc(N)c(C#N)c(-c3cccs3)c12 | 0 | 0 | 0 | 0 | 0
N#C/C(=C\c1ccc(-c2ccccc2)o1)C(=O)Nn1cnnc1 | -69 | 0 | 0 | 0 | 0
CCCOc1cc(N(CC)CC)ccc1/C=C(/C#N)c1nc2ccc(C)cc2[nH]1 | 0 | 0 | 0 | 0 | 0
COc1ccc(/C=C(/C(=O)c2cccs2)N2C=CC=CC2=C(C#N)C#N)cc1 | -81.0 | 0 | 0 | 0 | 0
SMILES | DRD3 antagonist | D1 agonist | D1 antagonist | D1 PAM | D3 ag
O=C(N/N=C/c1ccc(OC(=O)c2ccccc2)c([N+](=O)[O-])c1)c1ccc(O)cc1 | 0 | 0 | -33 | 0 | 0
CCOc1ccccc1NC(=O)C1CCN(S(=O)(=O)c2c(C)noc2/C=C/c2ccc(C)cc2)CC1 | - | 0 | 0 | 0 | 0
O=C1C=CC(=O)N1CCNc1ncc(C(F)(F)F)cc1Cl | -113 | 0 | 0 | 0 | 0
CCOC(=O)c1cc(-c2ccccc2)n(CCC(=O)NCCc2ccccc2)c1C | - | 0 | 0 | 0 | 0
O=C(c1ccc(Br)o1)N1CCN(C/C=C/c2ccccc2)CC1 | -69 | 0 | 0 | 0 | 0
COC(=O)c1cc(S(=O)(=O)NCC2CCN(Cc3cccc(F)c3)CC2)cn1C | ? | 0 | -39! | 0 | 0
CCOc1ccc(NC(=O)CN(C)C(=O)c2ccccc2Cc2ccccc2)cc1OCC | 0 | 0 | -45.4 | - | 0
OC(CNCc1ccc(F)cc1)(c1ccc(F)cc1)c1ccc(F)cc1 | -51 | 0 | 0 | 0 | 0
CCC1=Nc2cc(C(=O)NC3CCCC3)ccc2Sc2ccc(Br)cc21 | - | 0 | 0 | 0 | 0
CCOc1ccc(S(=O)(=O)N2Cc3ccccc3CC2C(=O)Nc2ccc(NC(C)=O)cc2)cc1 (centres undefined) | - | 0 | 0 | 0 | 0
CCOC(=O)c1c(-c2cccs2)csc1NC(=O)C(C)(C)C | 0 | 33.7 | 0 | 0 | 0
CC(=O)NNC(=O)c1cc2sccc2s1 | 0 | 0 | 0 | 0 | 0
CCN(CC)c1ccc(C2C(C(=O)OC)=C(C)NC(C)=C2C(=O)OC)cc1 | -51 | 0 | 0 | 0 | 0
O=C(CSc1nc2ccccc2s1)NCC1CCCO1 (centres undefined) | 0 | 0 | -32.7 | 0 | 0
C[C@]12c3[nH]c4ccc(Cl)cc4c3CCN1C(=O)[C@@H](CC(=O)NCC13CC4CC(CC(C4)C1)C3)C[C@@H]2C(=O)N1CCOCC1 | -50 | - | - | - | 0
Fc1cc(Br)ccc1Nc1c2c(nc3nc(-c4cccs4)nn13)CCCC2 | - | 0 | 0 | 0 | 0
Nc1nc(-c2ccc3c(c2)CCCC3)cs1 | 0 | 0 | 0 | 0 | 0
COc1cc(NS(=O)(=O)c2ccc(NC(=O)c3ccc(C(C)=O)cc3)cc2)nc(OC)n1 | - | 0 | 0 | 0 | 0
COc1ccccc1OCC(=O)Nc1ccc(S(=O)(=O)N(C)c2ccccc2)cc1 | 0 | 0 | -41 | 0 | 0
CCn1c(N2CCN(C(=S)NCCc3ccccc3)CC2)nc2ccccc21 | ? | 0 | -36 | 0 | 0
CCc1ccc(C2CC(=O)N(c3cccc(C(F)(F)F)c3)C3=C2C(=O)OC3)cc1 (centres undefined) | - | 0 | 0 | 0 | 0
NC(N)=Nc1nc(CCN2C(=O)c3ccccc3C2=O)cs1 | 0 | - | - | - | 47.9
Cc1nn(-c2ccccc2)c(-n2cccc2)c1C(=O)NCCc1ccc(Cl)cc1 | - | 67.6 | 0 | 0 | 0
COc1ccc(-c2nn(CC(=O)NCc3ccccc3)c3c2cnc2ccc(F)cc23)cc1 | - | 0 | 0 | 0 | 0
CCCCn1c(CN2CCN(c3cccc(Cl)c3)CC2)nc2c1c(=O)[nH]c(=O)n2C | 0 | 0 | 0 | 0 | 0
SMILES | DRD3 antagonist | D1 agonist | D1 antagonist | D1 PAM | D3 ag
COc1ccc2c(c1)cc1c(=O)n(CC(=O)NC3CCCCC3)nc(C)n12 | - | 0 | 0 | 0 | 0
Cc1ccc(CNC(=O)CN(c2ccc(Cl)cc2Cl)S(=O)(=O)c2ccccc2)cc1 | - | 0 | 0 | 0 | 0
CC(C)(C)N(Cc1ccccc1)C(=O)CN1C(=O)NC2(CCCCCC2)C1=O | 0 | 0 | -75 | - | 0
O=C(CSc1cccc[n+]1[O-])Nc1cc(Cl)ccc1[N+](=O)[O-] | 0 | - | - | - | 0
Cc1ccccc1OCC(=O)Nc1ccc2[nH]c(=O)sc2c1 | - | 0 | -48.6 | 0 | 0
O=C(NCC(c1ccc(Cl)cc1)N1CCCCC1)c1ccccc1 (centres undefined) | - | 0 | 0 | 0 | 0
COc1ccc(CN2C(=NC(=O)C3CC3)SC3CS(=O)(=O)CC32)cc1OC (centres undefined) | 0 | 0 | -31 | 0 | 0
O=C(NCC(c1cccs1)S(=O)(=O)c1cccs1)c1c(F)cccc1F (centres undefined) | - | 0 | 0 | 0 | 0

High-throughput results as filed in PubChem.
